An excerpt weighted towards active compounds, which were near 19% of everything screened.
TDP1 cell CPT – qHTS for Inhibitors of human tyrosyl-DNA phosphodiesterase 1 (TDP1): qHTS in cells in presence of CPT | AID 686979, 2013 | hit rate 12% among 420,000 | Potency, µM (highest dose often 46.2 µM), for inactives: at the highest dose activity change, negative = growth inhibition, hits mostly inhibitors | chicken DT40 Tdp1-/-;hTDP1 cells + 20 nM CPT, ATP luminescence, 48 h; note: potency is the fitted concentration of half-maximal effect; nearly all actives have a fitted effect of over 55% in size
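Chicken DT40 Tdp1-/- cells complemented with human TDP1, 400 cells/well, exposed to compounds plus 20 nM camptothecin for at least 48 h at 37 C; viability read as ATP content by CellTiter-Glo luminescence.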
DT40 TDP1 no CPT – qHTS for Inhibitors of human tyrosyl-DNA phosphodiesterase 1 (TDP1): qHTS in cells in absence of CPT; Potency, µM (series often up to 46.2 µM), for the others: top-dose activity change, negative = growth inhibition, usual class: inhibitors; hit rate 15% among 420,000; DT40 Tdp1-/- hTDP1 cells, no CPT, ATP luminescence, 48 h; note: potency is the fitted concentration of half-maximal effect; nearly all actives have a fitted effect of over 55% in size
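A cellular qHTS used chicken DT40 cells lacking endogenous Tdp1 but carrying stably transfected human TDP1. Compounds were applied without camptothecin, and cell growth kinetics were judged by ATP-dependent luminescence after ≥48 hr.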
TDP1 block – qHTS Assay for Inhibitors of Tyrosyl-DNA Phosphodiesterase (TDP1) | Tyrosyl-DNA phosphodiesterase 1 (Homo sapiens), Q9NUW8 | recombinant TDP1, AlphaScreen DNA substrate cleavage | Potency, µM (series often up to 130 µM), inactives show at the highest dose activity change, negative = inhibition, actives largely listed as inhibitors | hit rate 0.28% among 350,000 | AID 485290, 2010; note: potency is the fitted concentration of half-maximal effect; nearly all actives have a fitted effect of over 40% in size
Target sequence (Q9NUW8 whole entry, looked up): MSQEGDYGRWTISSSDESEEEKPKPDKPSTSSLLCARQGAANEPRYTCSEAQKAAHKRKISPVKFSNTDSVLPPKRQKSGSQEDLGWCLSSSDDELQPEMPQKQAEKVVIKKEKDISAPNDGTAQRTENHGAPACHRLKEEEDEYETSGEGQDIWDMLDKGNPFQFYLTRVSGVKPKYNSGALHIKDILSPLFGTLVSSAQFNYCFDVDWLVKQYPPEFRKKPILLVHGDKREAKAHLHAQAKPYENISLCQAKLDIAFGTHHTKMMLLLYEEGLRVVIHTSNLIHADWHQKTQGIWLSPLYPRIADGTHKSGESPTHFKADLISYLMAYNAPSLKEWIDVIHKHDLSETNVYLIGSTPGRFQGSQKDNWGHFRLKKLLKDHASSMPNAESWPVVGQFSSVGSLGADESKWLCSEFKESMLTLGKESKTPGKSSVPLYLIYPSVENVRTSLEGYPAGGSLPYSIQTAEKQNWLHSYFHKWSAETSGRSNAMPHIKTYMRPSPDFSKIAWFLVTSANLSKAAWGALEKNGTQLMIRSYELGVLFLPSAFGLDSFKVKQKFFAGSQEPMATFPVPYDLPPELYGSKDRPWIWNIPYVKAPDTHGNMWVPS
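Tdp1 1 nM final; 15 min RT w/ cpd; substrate 15 nM, 5 min; beads 10 ug/ml, 10 min; AlphaScreen read. Neg ctrl: no enzyme.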
Giardia killer – Small Molecules that selectively kill Giardia lamblia: qHTS | Giardia lamblia trophozoite viability | activity change, % at 7.66 µM, hits read low | hit rate 0.15% among 340,000 | AID 540267, 2011; in the data active = activity change below about -80%; inconclusive = between about -30% and that limit;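 note: parasites exposed to compound for two days anaerobically before the ATP read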
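Killing of trophozoites was scored by loss of ATP luminescence after a 48 hrs anaerobic exposure to compounds at 37 deg C, using 100 cells per well.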
ELG1 repair inh – qHTS screen for small molecules that inhibit ELG1-dependent DNA repair in human embryonic kidney (HEK293T) cells expressing luciferase-tagged ELG1 | hit rate 2.3% among 330,000 | AID 504467, 2011 | Potency, µM (highest dose often 46.1 µM), without a hit: at the top dose activity change, negative = inhibition, usual class: inhibitors | HEK293T ELG1-luciferase reporter, luminescence, 16 h; DNA damage induced by 5-fluorouridine; note: potency is the fitted concentration of half-maximal effect; nearly all actives have a fitted effect of over 55% in size
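DMSO vehicle served as the neutral condition. Each well held 2,000 cells given 5-fluorouridine plus compound; after 16 hr at 37 °C/5% CO2, ONE-Glo was added and luciferase measured 30 min later.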
IL-1B inflam inh – qHTS for Inhibitors of Inflammasome Signaling: IL-1-beta AlphaLISA Primary Screen; THP-1 LPS/ATP IL-1B secretion, AlphaLISA, 16 h; stronger effect = lower value; activity change, % at 57.5 µM; hit rate 4.7% among 360,000; in the data active = activity change below about -50%; inconclusive = mostly about -30% to -49%
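Secreted IL-1B measured by AlphaLISA bead assay after 16 h compound exposure of THP-1 cells; compounds (final up to 57.5 uM) added 1 h before LPS (250 ng/mL) and ATP (1.25 mM) stimulation; lower signal means less secretion.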
Numbers without * were called inactive; i = inactive; ? = inconclusive; / = no result shown; ! = not confirmed by another sample; [ ] = remark or other dose. Unless noted, calls come from the whole dose curve; as a rule, active = well fitted curve in the direction sought with a large enough effect; inconclusive = small, poorly fitted or top-dose-only effect, or another doubt; inactive = no such curve, though single readings can be large; an effect the other way counts as inactive or inconclusive. % is set by controls: 0 for no effect and ±100 for the full control effect.

SMILES | TDP1 cell CPT | DT40 TDP1 no CPT | TDP1 block | Giardia killer | ELG1 repair inh | IL-1B inflam inh
COc1ccc(-c2csc3ncnc(N4CCN(S(=O)(=O)c5cccc(C(F)(F)F)c5)CC4)c23)cc1 | ? | ? | / | -11 | ? | 30
CCNc1ncnc2c1cnn2C1CCCCO1 (stereo not given) | -15% | -22% | / | 10 | / | -2
O=C(Nc1ccc(F)cc1)c1ccc(CN2CC(=O)N3CCCCC3C2=O)cc1 (stereo not given) | -3% | -24% | 5% | / | / | /
CC(=O)Nc1ccc(NC(=O)c2ccccc2Br)cc1 | 4% | -1% | / | / | / | -11
Cc1c(C(=O)NCc2ccco2)cnn1-c1ncc2c(n1)-c1ccccc1CC2 | -7%[9.04 µM] | ? | / | / | / | /
CCOC(=O)C[C@H]1c2cc(F)ccc2S(=O)(=O)N1c1cccc(OC)c1 | ? | ? | / | 27 | / | 54
COc1ccc(S(=O)(=O)N(C)CC(=O)NCc2ccc3c(c2)OCO3)cc1 | -16% | 2% | 1% | -4 | 0% | 18
CCCCN(C)C(=O)c1sc(=O)n(Cc2ccccc2C#N)c1C | 13µM* | ? | / | / | / | -7
Cc1nc2c3cccnc3nn2c(C)c1CCC(=O)NCc1ccccc1Cl | ? | ? | 9% | / | / | /
Cc1ccc(-c2csc(NC(=O)CN3CCOCC3)n2)cc1C | ? | 16µM* | / | -6 | 2% | 1
CCOc1ccc2nc(N/C(N)=N/C(=S)Nc3ccc(C)c(C)c3)nc(C)c2c1 | -83% | -45% | -3% | 28 | 1% | -14
CCOC(=O)c1cccc(NC(=O)c2cnn(-c3ccccc3)c2-n2cccc2)c1 | 26µM* | 21µM* | -3% | / | / | /
CCOc1cc(/C=C2\SC(=NC)N(C)C2=O)c(Br)cc1OC(C)=O | ? | 21µM* | 2% | -5 | 4% | 15
CC(C)CC(=O)/C=C/n1c(=S)oc2ccccc21 | 3.3µM* | 2.3µM* | -3% | -8 | ? | -106*
CCCCNC(=O)N1CCN(c2ccnc3cc(Cl)ccc23)CC1 | 21µM* | 13µM* | / | 4 | 21µM* | -22
CC1Cc2ccccc2N1C(=O)CSc1nnc2n1C(C)(C)Cc1ccccc1-2 (stereo not given) | 21µM* | 21µM* | 7% | -11 | ? | 0
CCOC(=O)c1c(NC(=S)Nc2ccc(Cl)cc2)sc(C)c1C | -20% | -36% | -3% | 8 | ? | -2
CCOc1cc(CNc2ccccc2)cc(Br)c1OCc1ccc(F)cc1 | ? | ? | 6% | -1 | 7% | ?
COc1ccc(CNC(=O)c2cc(S(=O)(=O)N3CCCCC3)ccc2Cl)cc1OC | ? | 18µM* | 0% | 23 | 6.5µM* | -9
COc1cccc(-c2nc3cc4c(cc3cc2CN(C(=O)c2csc(C)n2)C2CC2)CCC4)c1OC | -12%[9.04 µM] | 23µM* | / | / | / | /
COc1cccc(-c2nccc(N(C)Cc3ccco3)n2)c1 | -6% | -17% | / | / | / | /
NC(=O)c1ccc(N2CCC(C(N)=O)CC2)c([N+](=O)[O-])c1 | 2% | -16% | -3% | 1 | 21% | 4
COc1ccccc1CN=c1c([N+](=O)[O-])nn(-c2ccc3c(c2)OCCO3)n1O | ? | ? | 7% | -90* | ? | -13
Cn1c(=O)c2c(-c3ccccc3)n(-c3ccccc3Br)cc2n(C)c1=O | 4.6µM* | 5.2µM* | / | / | / | -1
c1ccc2c(c1)ccc1ncccc12 | -21% | -18% | 2% | 6 | 6% | -2
SMILES | TDP1 cell CPT | DT40 TDP1 no CPT | TDP1 block | Giardia killer | ELG1 repair inh | IL-1B inflam inh
CCOC(=O)C1(CCOc2ccccc2)CCN(CC2CC2)CC1 | 8% | -10% | / | 11 | 1% | -5
O=C(Cc1ccccc1)Nc1cccc(-c2nnc(-c3ccco3)o2)c1 | ? | 15µM* | -2% | 12 | ? | -23
O=C(NCc1ccc(F)cc1)C(c1ccccc1)c1ccccc1 | -18% | 7% | / | -15 | -19% | ?
COC(=O)c1c(N)n(CCCN2CCOCC2)c2nc3ccccc3nc12 | -1% | -12% | 3% | 2 | -20% | -30
O=C(c1ccc(Br)o1)N1CCN(CCc2ccncc2)CC1 | -10% | -22% | / | -3 | -13% | 10
O=C(Nc1ccc(S(=O)(=O)N2CCOCC2)cc1)c1ccc(Cl)cc1Cl | ? | 21µM* | / | 24 | 0% | -1
Cc1ccc(Cn2c(CN3CCC(C(=O)NCCc4ccccc4)CC3)cc3ccccc32)cc1 | 23µM* | 16µM* | 11% | / | / | /
C=C1C[C@@]23CCC4[C@@](C)(CCC[C@@]4(C)C(=O)OC)C2CC[C@]1(OC(C)=O)C3 (stereo not given in full) | 18µM* | ? | -2% | -20 | 1% | 24
Cc1ccnc(N/C=C(/NC(=O)c2ccccc2)C(=O)N/N=C\c2ccc(Cl)cc2)n1 | ? | ? | 7% | 1 | ? | -9
O=C(Nc1cccc(Cl)c1)N(Cc1nc2ccccc2c(=O)[nH]1)Cc1cccs1 | 23µM* | 23µM* | 1% | 2 | ? | ?
C=Cn1cc[n+](CC(=O)c2ccc(-c3ccccc3)cc2)c1 | 3.3µM* | 2.3µM* | / | 2 | -24% | ?
COc1ccc(-c2cc(C)cc3c2OC(CNC(=O)/C=C/c2ccncc2)C3)nn1 (stereo not given) | -58% | ? | / | / | / | /
O=C(c1cc(-c2ccncc2)nc2ccccc12)N1CCCC(C(F)(F)F)C1 (stereo not given) | ? | 18µM* | / | / | / | 17
Cn1cc(CN2CCCC(C(=O)Nc3cccc(-n4cccn4)c3)C2)cn1 (stereo not given) | 1% | 26% | 2% | 24 | 0% | 3
Cc1cccc(C)c1NC(=O)CCCN1C(=O)CCn2nc(-c3cn(C)c4ccccc34)cc21 | ? | 13µM* | 3% | / | / | /
CCOC(=O)c1[nH]c2ccc(OC)cc2c1NC(=O)c1cccc(OC)c1 | 23µM* | ? | 2% | 9 | 13µM* | -16

Screening results deposited in PubChem by National Center for Advancing Translational Sciences (NCATS).
